# Results: PubChem BioAssay (EPA / NIEHS)
# Active and inactive are the calls of the source. How the source made its calls: active means hit-call score of the fitted dose curve at least 0.9, where 1 is the maximum; inactive means score below 0.9.
# Assay: CCTE_Shafer_MEA_acute_synchrony_index: CCTE's Neural Acute Assay for Synchrony, Shafer Lab (AID 2284027);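 further: fitted for loss of signal so actives lower synchrony relative to DMSO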
# Procedure: CCTE_Shafer_MEA_acute assay is conducted using Axion Biosystems 48 well microelectrode array (MEA) plates and Maestro recording system. Each well of the MEA plate contains a grid of 16 microelectrodes embedded in the culture surface. Electrically active cells, such as neurons, can be cultured over the electrodes, and electrical activity in these cells can be recorded extracellularly. The spontaneous firing of neurons is captured from each electrode on a microsecond timescale providing both temporally and spatially precise data. […] The CCTE_Shafer_MEA_acute assay uses primary cultures of rat cortical neurons. As these cultures mature over time, neural networks develop functional activity and form cohesive networks in which electrical activity can be highly coordinated. Baseline 40-minute recordings are made on days post-plating 13 or 15, followed by a secondary 40-minute recording after chemical exposure.CCTE_Shafer_MEA_acute_synchrony_index is a component of the CCTE_Shafer_MEA_acute assay. It measures the synchrony of the neural network as a unitless measure between 0 (low synchrony) to 1 (high synchrony) during a recording in a microelectrode array (MEA) using Axion Biosystems Maestro 768 channel amplifier with the AxIS adaptive spike detector. The recordings before and after chemical treatment are used to calculate a percent change in the synchrony index in each well.Data from the assay component CCTE_Shafer_MEA_acute_synchrony_index was analyzed into 1 assay endpoint. This assay endpoint, CCTE_Shafer_MEA_acute_synchrony_index, was analyzed in the negative analysis fitting direction relative to DMSO as the negative control and baseline of activity. Using a type of functional reporter, gain or loss-of-signal activity can be used to understand electrical activity.
# Spontaneous activity in the cortical cultures was recorded using an Axion Biosystems Maestro 768 channel amplifier and Axion Integrated Studios (AxIS) v1.8 (or later) software. The amplifier recorded from all channels simultaneously (gain = 1200 x; sampling rate = 12.5 kHz/channel): raw signals were filtered with a Butterworth band-pass filter (300-5000 Hz), which filters out slower local field potentials leaving only fast potentials, i.e., "spikes", arising from extracellular currents associated with action potentials (Pine 2006; Wheeler and Nam 2011). On-line spike detection of filtered signals was conducted with the AxIS adaptive spike detector, using a threshold of 8x the root mean squared (rms) noise on each channel. Any electrodes with rms noise levels greater than 5 uV were grounded (e.g., no data were recorded). Once grounded, an electrode was grounded for the duration of the experiment. All recordings were conducted at 37 C. Wells were deemed usable if on the day of the exposure >/= 10 electrodes were active (defined as >/= 5 spikes/min). On DIV 13 or 15, a minimum of three wells from one cortical culture preparation were treated with each compound (0.03-40 uM). Prior to recording baseline activity, each mwMEA plate was placed in the Maestro at 37 C and allowed to sit for 20 min while firing rates stabilized. Baseline activity (40 min) was recorded before the addition of each compound. An additional 40 min of spontaneous activity was recorded in the presence of each compound. Changes in network parameters relative to baseline were assessed following compound treatment.
Compound,outcome,AC50
CCCCCCCC/C=C\CCCCCCCC(=O)OC[C@@H](O)[C@H]1OC[C@H](O)[C@H]1O,inactive,
O=S(=O)(O)c1ccc(N=Nc2c(O)ccc3cc(S(=O)(=O)O)ccc23)cc1,inactive,
COCc1nnc(-c2ccc[n+]([O-])c2)n1-c1c(Cl)c(Cl)cc2[nH]c(=O)c(=O)[nH]c12,,14.7 µM (active)
CCCCC(CC)C(=O)OCCOCCOCCOC(=O)C(CC)CCCC (stereo not drawn),inactive,
OCc1ccccc1,inactive,
CCc1ccc(O)c(C(C)(C)C)c1,inactive,
CCCCCCCC1CCC(=O)O1 (stereo not drawn),inactive,
COc1cc2c(c(OC)c1OC)-c1ccc(OC)c(=O)cc1[C@@H](NC(C)=O)CC2,inactive,
c1ccc2cc3ccccc3cc2c1,inactive,
c1ccc(C(O[C@@H]2CCCN(CCc3ccc4c(c3)OCO4)C2)c2ccccc2)cc1,inactive,
CCCc1ccccc1,inactive,
CC[C@H](C)C(=O)O[C@H]1C[C@H](O)C=C2C=C[C@H](C)[C@H](CC[C@@H](O)C[C@@H](O)CC(=O)O)[C@H]21,inactive,
Cn1c(=O)c2[nH]cnc2n(C)c1=O,inactive,
CC(C)C(=O)Nc1ccc([N+](=O)[O-])c(C(F)(F)F)c1,inactive,
COc1cc(C(C)C)c2c(c1)S(=O)(=O)N(COc1cc(=O)n3cccc(OCCN4CCCCC4)c3n1)C2=O,,7.39 µM (active)
C=CCc1cc(S(=O)(=O)c2ccc(O)c(CC=C)c2)ccc1O,inactive,
Cc1ncc([C@@H](CCCCCCc2ccc3c(n2)NCCC3)CC(=O)O)cn1,inactive,
OC(CCl)CCl,inactive,
